The whole screen tested about 2,400 compounds, of which about 750 (31%) were called active.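 How the source made its calls: active means median signal gain over dofetilide-blocked control wells reaching their mean plus 3 SD, so readout 1 at least 0; inactive means the rest.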 This is one part of the list.

Chain of Voltage-gated inwardly rectifying potassium channel KCNH2 (Homo sapiens) (Q12809 whole entry, looked up): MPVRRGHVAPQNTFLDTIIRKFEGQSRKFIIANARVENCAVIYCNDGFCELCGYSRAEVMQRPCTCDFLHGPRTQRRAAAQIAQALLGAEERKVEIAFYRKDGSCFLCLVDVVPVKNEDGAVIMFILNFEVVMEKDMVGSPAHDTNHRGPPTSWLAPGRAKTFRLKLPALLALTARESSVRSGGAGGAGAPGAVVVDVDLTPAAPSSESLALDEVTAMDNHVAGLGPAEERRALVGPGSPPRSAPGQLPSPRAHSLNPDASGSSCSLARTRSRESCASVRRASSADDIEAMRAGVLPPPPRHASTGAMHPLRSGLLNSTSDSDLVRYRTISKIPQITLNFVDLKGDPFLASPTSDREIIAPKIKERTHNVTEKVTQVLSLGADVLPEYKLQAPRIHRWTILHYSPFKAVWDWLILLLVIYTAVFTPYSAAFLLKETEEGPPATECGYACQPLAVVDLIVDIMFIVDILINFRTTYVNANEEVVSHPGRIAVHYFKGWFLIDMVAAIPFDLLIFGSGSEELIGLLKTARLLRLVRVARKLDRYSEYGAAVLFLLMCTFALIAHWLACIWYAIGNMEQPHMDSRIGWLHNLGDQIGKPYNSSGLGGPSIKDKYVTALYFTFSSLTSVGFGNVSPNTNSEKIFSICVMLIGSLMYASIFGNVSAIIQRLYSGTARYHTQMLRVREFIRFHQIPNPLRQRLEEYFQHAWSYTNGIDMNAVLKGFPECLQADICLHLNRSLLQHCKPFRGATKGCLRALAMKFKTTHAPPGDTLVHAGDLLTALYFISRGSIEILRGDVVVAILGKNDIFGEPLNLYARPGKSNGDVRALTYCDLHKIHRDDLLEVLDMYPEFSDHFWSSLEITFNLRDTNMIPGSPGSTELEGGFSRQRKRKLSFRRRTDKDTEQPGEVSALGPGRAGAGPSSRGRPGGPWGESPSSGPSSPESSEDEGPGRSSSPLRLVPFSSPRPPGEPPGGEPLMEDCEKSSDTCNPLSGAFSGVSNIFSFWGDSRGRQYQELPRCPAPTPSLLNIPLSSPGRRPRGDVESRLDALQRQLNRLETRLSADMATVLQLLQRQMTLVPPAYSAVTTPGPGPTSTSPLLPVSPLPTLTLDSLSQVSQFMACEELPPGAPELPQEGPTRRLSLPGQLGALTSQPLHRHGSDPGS

The test concerns the target Voltage-gated inwardly rectifying potassium channel KCNH2 (Homo sapiens) (UniProt Q12809). Put plainly: modulators restoring hERG flux under dofetilide – cell-based, thallium flux, duplicate retest, dofetilide IC70, confirmation (AID 1835). The following applies: hERG cell line, FluxOR thallium flux, dofetilide-blocked; at 10 µM; hits give high values. Background: Block of hERG is tested as a sign of cardiac risk.
As to `CC(C)[C@H](NC(=O)OC(C)(C)C)C(=O)NCC1CCC(C(=O)N[C@@H](Cc2ccccc2)C(=O)O)CC1` (stereo partly specified), the activity increase over dofetilide control, less the hit threshold was -5% (inactive).

On to `Cc1[nH]c(-c2ccccn2)nc(=S)c1Cl`, for which the activity increase over dofetilide control, less the hit threshold is 61% (active). As to `CCCCN(CCCC)C(=S)NC(=O)c1ccccc1Cl`, the activity increase over dofetilide control, less the hit threshold was 83% (active). With `Cc1cc(C)cc(-n2nnc(C(=O)NCc3ccc4c(c3)OCO4)c2N)c1`, the activity increase over dofetilide control, less the hit threshold is -19% (inactive).

As for `CCc1nccn1S(=O)(=O)c1ccc2ccc(C)cc2c1`, the activity increase over dofetilide control, less the hit threshold was -15% (inactive). The result for `O=[N+]([O-])c1ccc(Nc2ccccc2F)nc1` reads -3% (inactive); that for `Cc1ccc(C(C)C)cc1OCCn1cncn1`, -24% (inactive). With `NC(=O)c1cccnc1Nc1cccc([N+](=O)[O-])c1`, the activity increase over dofetilide control, less the hit threshold was 10% (active). `Cc1ccc(Nc2nc(C)cs2)cc1`: the activity increase over dofetilide control, less the hit threshold was -16% (inactive). The result for `Cc1ccc2c(c1)N(CCC(=O)NCc1cccnc1)C(=O)CO2` reads -17% (inactive); that for `COc1ccc2nc(NC(=S)NC(=O)c3ccco3)sc2c1`, 2% (active); that for `Cc1nc2n(n1)CC(O)CS2` (stereo unspecified), -14% (inactive). Regarding `Cc1cc(-c2csc3nc[nH]c(=S)c23)cc(C)c1C`, the activity increase over dofetilide control, less the hit threshold was 14% (active).

With `CC(=O)CSc1ncnc2sc3c(c12)CCC(C)C3` (stereo unspecified), the activity increase over dofetilide control, less the hit threshold was 72% (active). For `O=C(CCNC(=O)C1CCN(S(=O)(=O)c2ccc(F)cc2)CC1)NCc1ccc(Cl)cc1` the value was -16% (inactive); for `COc1ccc(NC(=O)c2cn(-c3ccccc3)nc2-c2ccncc2)cc1`, 40% (active); for `COc1ccc(-c2c(C#N)c(SCC(=O)c3cc4ccccc4oc3=O)nc(C)c2C(=O)Nc2ccccc2)cc1`, -13% (inactive).

Turning to `CCN1CCN(C(=O)c2ccc(Cn3c(=O)[nH]c4cc(OC)c(OC)cc4c3=O)cc2)CC1`, the activity increase over dofetilide control, less the hit threshold is -17% (inactive). In the case of `CC(C)[C@H](NC(=O)c1ccco1)C(=O)OCC(=O)Nc1cccc(F)c1`, the activity increase over dofetilide control, less the hit threshold was -12% (inactive). Take `O=C(O)c1sccc1OCc1ccccc1`: the activity increase over dofetilide control, less the hit threshold was -8% (inactive). As for `CCOC(=O)C(=CNc1ccc(OC)cc1[N+](=O)[O-])C(=O)OCC`, the activity increase over dofetilide control, less the hit threshold is -10% (inactive).

As for `Cc1ccc(/C=N/NC(=O)c2cc(-c3ccncc3)nc3ccccc23)o1`, the activity increase over dofetilide control, less the hit threshold is -22% (inactive).

As to `Cc1[nH]n(-c2ccc(F)cc2)c(=O)c1/C=N/c1sc2c(c1C#N)CCCC2`, the activity increase over dofetilide control, less the hit threshold was 41% (active).

As to `Nc1cccc(Oc2cnccn2)c1`, the activity increase over dofetilide control, less the hit threshold was -5% (inactive). In the case of `CC1CCCN(C(=O)COC(=O)c2cc(-c3cccs3)nn2-c2ccccc2)C1` (stereo unspecified), the activity increase over dofetilide control, less the hit threshold was -29% (inactive).

Turning to `CCCc1nnc(NC(=O)CN2CCOCC2)s1`, the activity increase over dofetilide control, less the hit threshold is -19% (inactive). For `CCCCCOc1ccc(C2C(C(C)=O)=C(C)Nc3ncnn32)cc1OC` (stereo unspecified) the value was -11% (inactive); for `Cc1cc(O)c(/C=N/OCc2ccc(Cl)cc2Cl)c(=O)o1`, -4% (inactive).

As to `O=c1c2c3c(sc2[nH]c(=S)n1Cc1ccco1)CCC3`, the activity increase over dofetilide control, less the hit threshold was 18% (active). In the case of `CN(C)/C=C/C(=O)c1ccc(Cl)cc1Cl`, the activity increase over dofetilide control, less the hit threshold was -11% (inactive).

Consider `O=c1c2cc(Br)ccc2nc(-c2cccc(C(F)(F)F)c2)n1O`, for which the activity increase over dofetilide control, less the hit threshold was 115% (active).

`S=c1nc(SCc2ccccc2)[nH]c2ccccc12`: the activity increase over dofetilide control, less the hit threshold is 100% (active). The result for `CSc1ccccc1-n1nnnc1SCC(=O)Nc1cc(C)ccc1C` reads -30% (inactive). In the case of `Cc1[nH]n(-c2ccccc2)c(=O)c1N=Nc1ccc(C(N)=O)cc1`, the activity increase over dofetilide control, less the hit threshold is -23% (inactive). For `Cn1cnnc1SCC(=O)NCc1ccccc1`, the activity increase over dofetilide control, less the hit threshold is -20% (inactive). `CC(Oc1ccc(Cl)cc1Cl)C(=O)Nc1cccnc1` (stereo unspecified): the activity increase over dofetilide control, less the hit threshold is -23% (inactive). Consider `Fc1cccc(/C=N/Nc2ccc3ccccc3n2)c1`, for which the activity increase over dofetilide control, less the hit threshold was -7% (inactive). For `Cc1ccc(N=C2NC(=O)/C(=C/c3cccs3)S2)cc1C` the value was 0% (inactive).

For `COc1cc(C(=O)NCc2ccc(-c3nc4ccccc4o3)cc2)cc(OC)c1OC`, the activity increase over dofetilide control, less the hit threshold is -12% (inactive). The result for `COc1ccc(NC(=O)c2onc(C)c2Cl)cc1` reads -10% (inactive); that for `O=C(Cc1cccs1)Nn1c(Cc2cccs2)nc2ccccc2c1=O`, -7% (inactive); that for `O=C(N=Nc1c(O)[nH]c2ccc([N+](=O)[O-])cc12)c1cc(-c2ccccc2Cl)nc2ccccc12`, 97% (active). The result for `Cc1ccc(C(=C2C3C=CC2C2C(=O)NC(=O)C32)c2ccc(C)cc2)cc1` (stereo unspecified) reads -15% (inactive); that for `O=c1oc2ccccc2c(Cl)c1CN1CCCCC1`, 2% (active); that for `COc1ccc(-c2cc(C(=O)Nc3ccccc3SC)no2)cc1`, -2% (inactive).

`CCOc1ccc(NC(=O)c2ccc3c(c2)CCN3S(C)(=O)=O)cc1`: the activity increase over dofetilide control, less the hit threshold is -21% (inactive). For `O=C(NC(=S)N1CCN(c2ccc(F)cc2)CC1)c1cccs1` the value was 25% (active); for `CCc1ccc(/C=N/NC(=O)c2nnn(-c3nonc3N)c2C(C)C)cc1`, -22% (inactive). The result for `COc1ccc2c(C(=O)CN3CCN(c4ccccc4)CC3)c[nH]c2c1` reads -10% (inactive); that for `CCCCCCCC/C=C\CCCCCCCC(=O)O`, 22% (active). For `Cc1nnc(NC(=O)C2CCCN(S(=O)(=O)c3ccccc3C(F)(F)F)C2)s1` (stereo unspecified) the value was 4% (active); for `CC(=O)c1c(N)[nH]c(-c2ccccc2)nc1=S`, 1% (active).

For `O=C(NC1CCCC1)C(c1ccncc1)N(C(=O)Cn1nnc(-c2ccccc2F)n1)c1cccc(F)c1` (stereo unspecified), the activity increase over dofetilide control, less the hit threshold is -14% (inactive).

As for `Cc1[nH]n2c(=O)cc(C(C)C)nc2c1-c1ccccc1`, the activity increase over dofetilide control, less the hit threshold is -6% (inactive). The result for `Cc1nc(-c2cc(C#N)c(Sc3ccc(Cl)cc3Cl)nc2C)cs1` reads -4% (inactive); that for `CN1C(=O)C2(OCC(C)([N+](=O)[O-])CO2)c2ccccc21` (stereo unspecified), -7% (inactive). As for `O=c1c2ccccc2[nH]c(=S)n1CCc1ccccc1`, the activity increase over dofetilide control, less the hit threshold is 20% (active). For `COc1cccc(NC(=S)NC(C)c2ccc(OC)c(OC)c2)c1` (stereo unspecified) the value was -24% (inactive). For `CNC(=S)Nc1sc2c(c1C(=O)OC)CCC2` the value was 17% (active); for `CC(=O)NC(CSC(CC(=O)c1ccco1)c1ccc(C)cc1)C(=O)O` (stereo unspecified), -15% (inactive); for `COc1ccc(C(=O)NC2CC3CCCC(C2)N3Cc2ccccc2)cc1` (stereo unspecified), -11% (inactive). `Cc1ccc(-n2nc(C)c3c2OC(N)=C(C#N)C3c2ccoc2)cc1` (stereo unspecified): the activity increase over dofetilide control, less the hit threshold was -19% (inactive). Consider `C/C(Cl)=C\Cn1c(O)c(N=NC(N)=S)c2cc(Br)ccc21`, for which the activity increase over dofetilide control, less the hit threshold was 49% (active). The result for `CCOC(=O)c1c(O)c2ccccc2n(C)c1=O` reads 5% (active); that for `Cc1cc(=O)[nH]c(N/N=C2/CCCC/C2=C\c2ccccc2)n1`, -9% (inactive); that for `CCCNC(=O)N(C)c1nncnc1C(=O)NC`, -7% (inactive). As to `COc1ccc(NC(=O)COC(=O)c2c(C)noc2C)c(OC)c1`, the activity increase over dofetilide control, less the hit threshold is -2% (inactive). On to `CNC(=O)c1c(O)c2cccc3c2n(c1=O)CC3`, for which the activity increase over dofetilide control, less the hit threshold was -17% (inactive). For `COC(=O)c1c(NS(=O)(=O)c2ccc3ccccc3c2)sc2c1CCCC2` the value was 29% (active); for `CN(C)S(=O)(=O)c1cccc(C(=O)Nc2cccnc2)c1`, -6% (inactive). On to `CCCCOC(=O)c1ccc(NC(=S)NC(=O)c2c(Cl)cnn2C)cc1`, for which the activity increase over dofetilide control, less the hit threshold is -11% (inactive). The result for `CCCOc1ccc(-c2c(C(=O)N/N=C/c3ccccc3OCC)nnn2-c2nonc2N)cc1` reads -7% (inactive); that for `O=C(NCc1ccc(Cl)cc1)C1CCN(S(=O)(=O)c2cccc3nonc23)CC1`, -5% (inactive).

Consider `Cc1ccc2[nH]c3c(c2c1)CNCC3`, for which the activity increase over dofetilide control, less the hit threshold was -15% (inactive). The result for `CC1=CN2C(=N)/C(=C/c3ccc(Sc4ccc(Cl)cc4)o3)C(=O)N=C2S1` reads -2% (inactive). For `O=c1c2ccccc2[nH]c(=S)n1CCC1=CCCCC1` the value was 11% (active); for `CCOc1c(OC)ccc2c3c(c(=O)oc12)CCCC3`, -20% (inactive).

As for `Fc1cccc2sc(Nc3nnc(-c4ccco4)o3)nc12`, the activity increase over dofetilide control, less the hit threshold is 3% (active). Turning to `CCOc1cc(N2CCOCC2)c(OCC)cc1NC(=O)Cc1ccccc1`, the activity increase over dofetilide control, less the hit threshold is -2% (inactive).

Regarding `Cn1c(=O)cc(-c2ccccc2)c2ccccc21`, the activity increase over dofetilide control, less the hit threshold was -28% (inactive).

`COc1ccc(NC(=O)c2ccccc2SC)cc1OC`: the activity increase over dofetilide control, less the hit threshold is -18% (inactive). The result for `O=[N+]([O-])C1=CC=C2C(=NC3(CCCCC3)N2O)C1=NC1CCCCC1` reads -15% (inactive); that for `O=c1oc2ccccc2c2c1nc(C(F)(F)F)n2-c1ccccc1`, -20% (inactive); that for `CCOC(=O)C1CCCCN1Cc1ccc(F)cc1` (stereo unspecified), -14% (inactive). The result for `CC12CCC(C(=O)NCc3ccc4c(c3)OCO4)(CC1=O)C2(C)C` (stereo unspecified) reads 5% (active); that for `CC(=O)Nc1ccc(S(=O)(=O)NC2(C(F)(F)F)C(=O)Nc3c2c(=O)[nH]c(=O)n3C)cc1` (stereo unspecified), -10% (inactive); that for `Cn1cc(/C=N/n2cnc3scc(-c4ccc(Cl)cc4)c3c2=O)c2ccccc21`, -10% (inactive).

Regarding `Cc1noc(C)c1COc1cccc(C(=O)NCc2cccc(Cl)c2)c1`, the activity increase over dofetilide control, less the hit threshold was -18% (inactive). For `CCC1CCc2c(sc(NC(=O)C3CC=CCC3C(=O)O)c2C#N)C1` (stereo unspecified) the value was 2% (active).

Consider `O=c1ccc(N=Nc2ccccc2)ccc1O`, for which the activity increase over dofetilide control, less the hit threshold is 68% (active). The result for `S=c1[nH]cnc2scc(-c3ccccc3)c12` reads 51% (active). The result for `COc1cc(Br)cc(C=Nc2cccc(C(F)(F)F)c2)c1O` reads -14% (inactive); that for `OC(COC(c1ccccc1)c1ccccc1)CN1CCCCC1` (stereo unspecified), -18% (inactive). Turning to `O=C(NC(=S)Nc1ccc(N2CCCCC2)c(Cl)c1)c1cccs1`, the activity increase over dofetilide control, less the hit threshold is 23% (active).

Take `Fc1cccc2sc(Nc3nc4c(F)cccc4s3)nc12`: the activity increase over dofetilide control, less the hit threshold was 22% (active).

Turning to `COC(=O)c1c(NC(=S)Nc2ccc(F)cc2[N+](=O)[O-])sc2c1CCCCC2`, the activity increase over dofetilide control, less the hit threshold is 11% (active). For `CC(C)Oc1cccc(C(=O)NC(=S)N2CCN(c3ccc(C(F)(F)F)cc3[N+](=O)[O-])CC2)c1` the value was -8% (inactive); for `Cn1c(/N=C/c2c(O)ccc3ccccc23)nc2ccccc21`, -32% (inactive). The result for `COc1ccc(OC)c(NC(=O)C(=S)NC2CCCCC2)c1` reads -2% (inactive).

Regarding `C/C(=N\NC(N)=S)c1cccnc1`, the activity increase over dofetilide control, less the hit threshold is -8% (inactive).

For the compound `CCC(=O)N1c2ccc(C)cc2C2=NNC(=S)NC21O` (stereo unspecified), the activity increase over dofetilide control, less the hit threshold was -6% (inactive).

For the origin of these results see PubChem BioAssay AID1835 (Johns Hopkins Ion Channel Center, 2009).
